Test [1] concerns the target T1, Tyrosine-protein kinase ITK/TSK (Homo sapiens) (UniProt Q08881).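 Further: values are mean percent inhibition of ITK from the GSK PKIS screen.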
T1 sequence (whole entry): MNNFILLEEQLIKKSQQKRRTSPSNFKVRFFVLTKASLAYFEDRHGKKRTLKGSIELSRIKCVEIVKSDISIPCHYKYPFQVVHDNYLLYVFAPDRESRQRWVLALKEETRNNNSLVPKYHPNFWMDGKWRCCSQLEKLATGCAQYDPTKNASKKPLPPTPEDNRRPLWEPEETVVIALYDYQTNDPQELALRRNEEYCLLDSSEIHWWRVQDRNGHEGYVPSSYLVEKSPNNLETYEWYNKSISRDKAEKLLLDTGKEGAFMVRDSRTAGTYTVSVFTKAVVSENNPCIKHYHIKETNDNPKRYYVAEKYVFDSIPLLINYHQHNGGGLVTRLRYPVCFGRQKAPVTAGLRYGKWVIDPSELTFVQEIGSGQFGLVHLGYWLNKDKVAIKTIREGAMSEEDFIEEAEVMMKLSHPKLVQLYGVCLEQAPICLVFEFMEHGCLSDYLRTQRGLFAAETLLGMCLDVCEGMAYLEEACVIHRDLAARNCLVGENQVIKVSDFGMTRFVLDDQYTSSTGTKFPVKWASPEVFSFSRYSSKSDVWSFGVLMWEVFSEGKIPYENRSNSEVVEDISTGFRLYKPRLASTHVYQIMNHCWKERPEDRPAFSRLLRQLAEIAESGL
Particulars: at 1 µM.

Test [2] addresses Tyrosine-protein kinase JAK1 (Homo sapiens) (UniProt P23458). Particulars: at 0.1 µM.
Test [3] has the same target. Particulars: at 1 µM.
Test [4] deals with Tyrosine-protein kinase JAK2 (Homo sapiens) (UniProt O60674). Particulars: at 0.1 µM.
Test [5] has the same target. Particulars: at 1 µM.
The target of test [6] is T2, Tyrosine-protein kinase JAK3 (Homo sapiens) (UniProt P52333).
T2 sequence (whole entry): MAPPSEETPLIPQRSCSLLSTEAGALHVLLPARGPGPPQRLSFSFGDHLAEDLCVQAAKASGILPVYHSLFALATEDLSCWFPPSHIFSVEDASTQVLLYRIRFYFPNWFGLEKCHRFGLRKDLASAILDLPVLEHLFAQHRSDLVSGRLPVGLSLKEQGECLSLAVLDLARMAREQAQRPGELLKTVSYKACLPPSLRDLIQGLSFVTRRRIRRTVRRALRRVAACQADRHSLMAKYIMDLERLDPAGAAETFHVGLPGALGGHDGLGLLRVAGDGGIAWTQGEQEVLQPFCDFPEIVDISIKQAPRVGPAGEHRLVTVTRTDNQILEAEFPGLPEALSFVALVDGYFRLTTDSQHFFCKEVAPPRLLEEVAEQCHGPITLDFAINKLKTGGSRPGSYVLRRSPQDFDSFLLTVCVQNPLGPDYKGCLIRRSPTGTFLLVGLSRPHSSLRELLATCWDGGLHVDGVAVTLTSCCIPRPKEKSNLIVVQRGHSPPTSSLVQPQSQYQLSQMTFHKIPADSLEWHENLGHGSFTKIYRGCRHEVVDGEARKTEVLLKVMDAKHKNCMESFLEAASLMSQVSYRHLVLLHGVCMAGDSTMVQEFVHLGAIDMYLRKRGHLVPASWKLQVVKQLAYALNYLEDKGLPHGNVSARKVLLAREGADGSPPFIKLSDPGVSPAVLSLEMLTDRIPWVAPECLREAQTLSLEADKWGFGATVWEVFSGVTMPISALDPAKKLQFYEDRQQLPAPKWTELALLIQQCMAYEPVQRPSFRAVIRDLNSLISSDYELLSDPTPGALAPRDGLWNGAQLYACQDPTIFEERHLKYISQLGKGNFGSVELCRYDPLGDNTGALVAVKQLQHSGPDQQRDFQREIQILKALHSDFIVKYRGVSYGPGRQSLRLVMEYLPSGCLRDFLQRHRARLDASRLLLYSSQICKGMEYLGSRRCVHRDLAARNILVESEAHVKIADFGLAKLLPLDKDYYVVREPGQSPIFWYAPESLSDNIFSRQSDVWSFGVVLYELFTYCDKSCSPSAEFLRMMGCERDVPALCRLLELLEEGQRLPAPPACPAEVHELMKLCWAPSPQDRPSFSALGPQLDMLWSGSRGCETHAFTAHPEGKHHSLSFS
Particulars: at 0.1 µM.

Test [7] has as its target T2, Tyrosine-protein kinase JAK3 (Homo sapiens). To be noted: at 1 µM.
Test [8] deals with Vascular endothelial growth factor receptor 2 (Homo sapiens) (UniProt P35968). To be noted: at 0.1 µM.
The target is the same in test [9]. To be noted: at 1 µM.
The target of test [10] is Mast/stem cell growth factor receptor Kit (Homo sapiens) (UniProt P10721). Particulars: at 0.1 µM.
Test [11] shares this target. To be noted: at 1 µM.
Test [12] concerns Mast/stem cell growth factor receptor Kit (Homo sapiens), P10721 [D816V]. To be noted: at 0.1 µM.
The test system is the same in test [13]. Particulars: at 1 µM.
Test [14] deals with Mast/stem cell growth factor receptor Kit (Homo sapiens), P10721 [T670I]. Particulars: at 0.1 µM.
For test [15] the test system is unchanged. To be noted: at 1 µM.
The test system of test [16] is Mast/stem cell growth factor receptor Kit (Homo sapiens), P10721 [V560G]. Particulars: at 0.1 µM.
For test [17] the test system is unchanged. To be noted: at 1 µM.
Test [18] has as its target Tyrosine-protein kinase Lck (Homo sapiens) (UniProt P06239). Particulars: at 0.1 µM.
For test [19] the target is unchanged. Particulars: at 1 µM.
Test [20] has as its target Leukocyte tyrosine kinase receptor (Homo sapiens) (UniProt P29376). To be noted: at 0.1 µM.

The source of these data is ChEMBL document CHEMBL1961873, “Compounds: GSK PKIS; Assays: Nanosyn kinase panel” (2012).

Chain of Mast/stem cell growth factor receptor Kit (Homo sapiens), P10721 [V560G] (P10721 whole entry V560G): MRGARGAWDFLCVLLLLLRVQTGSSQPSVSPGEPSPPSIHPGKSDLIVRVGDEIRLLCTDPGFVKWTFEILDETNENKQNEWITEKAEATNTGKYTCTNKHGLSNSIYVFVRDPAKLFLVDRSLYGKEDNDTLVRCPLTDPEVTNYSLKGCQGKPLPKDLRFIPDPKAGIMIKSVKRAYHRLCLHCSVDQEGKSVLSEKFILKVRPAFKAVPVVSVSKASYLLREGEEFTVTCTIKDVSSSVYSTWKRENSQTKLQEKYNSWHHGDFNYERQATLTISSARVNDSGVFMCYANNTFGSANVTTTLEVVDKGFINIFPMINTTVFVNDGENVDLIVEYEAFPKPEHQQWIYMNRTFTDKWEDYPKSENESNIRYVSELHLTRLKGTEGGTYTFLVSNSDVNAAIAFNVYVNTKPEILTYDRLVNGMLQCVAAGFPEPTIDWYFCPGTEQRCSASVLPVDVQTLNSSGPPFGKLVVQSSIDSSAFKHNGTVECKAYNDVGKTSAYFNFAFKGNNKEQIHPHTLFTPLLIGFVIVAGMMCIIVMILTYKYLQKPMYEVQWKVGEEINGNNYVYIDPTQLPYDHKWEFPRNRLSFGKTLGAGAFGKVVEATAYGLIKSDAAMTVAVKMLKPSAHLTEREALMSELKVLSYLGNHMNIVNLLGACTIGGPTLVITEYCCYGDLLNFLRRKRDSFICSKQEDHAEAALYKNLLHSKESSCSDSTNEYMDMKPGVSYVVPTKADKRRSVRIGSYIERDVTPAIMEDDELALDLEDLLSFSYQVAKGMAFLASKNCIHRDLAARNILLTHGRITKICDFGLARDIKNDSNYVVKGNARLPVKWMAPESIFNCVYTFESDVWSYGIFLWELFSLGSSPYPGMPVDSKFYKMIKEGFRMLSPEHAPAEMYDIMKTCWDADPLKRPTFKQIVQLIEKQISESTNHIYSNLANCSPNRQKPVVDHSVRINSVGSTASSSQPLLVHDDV
Chain of Mast/stem cell growth factor receptor Kit (Homo sapiens) (P10721 whole entry): as the sequence (P10721 whole entry V560G) above, with G560V counted along it
Chain of Tyrosine-protein kinase JAK2 (Homo sapiens) (O60674 whole entry): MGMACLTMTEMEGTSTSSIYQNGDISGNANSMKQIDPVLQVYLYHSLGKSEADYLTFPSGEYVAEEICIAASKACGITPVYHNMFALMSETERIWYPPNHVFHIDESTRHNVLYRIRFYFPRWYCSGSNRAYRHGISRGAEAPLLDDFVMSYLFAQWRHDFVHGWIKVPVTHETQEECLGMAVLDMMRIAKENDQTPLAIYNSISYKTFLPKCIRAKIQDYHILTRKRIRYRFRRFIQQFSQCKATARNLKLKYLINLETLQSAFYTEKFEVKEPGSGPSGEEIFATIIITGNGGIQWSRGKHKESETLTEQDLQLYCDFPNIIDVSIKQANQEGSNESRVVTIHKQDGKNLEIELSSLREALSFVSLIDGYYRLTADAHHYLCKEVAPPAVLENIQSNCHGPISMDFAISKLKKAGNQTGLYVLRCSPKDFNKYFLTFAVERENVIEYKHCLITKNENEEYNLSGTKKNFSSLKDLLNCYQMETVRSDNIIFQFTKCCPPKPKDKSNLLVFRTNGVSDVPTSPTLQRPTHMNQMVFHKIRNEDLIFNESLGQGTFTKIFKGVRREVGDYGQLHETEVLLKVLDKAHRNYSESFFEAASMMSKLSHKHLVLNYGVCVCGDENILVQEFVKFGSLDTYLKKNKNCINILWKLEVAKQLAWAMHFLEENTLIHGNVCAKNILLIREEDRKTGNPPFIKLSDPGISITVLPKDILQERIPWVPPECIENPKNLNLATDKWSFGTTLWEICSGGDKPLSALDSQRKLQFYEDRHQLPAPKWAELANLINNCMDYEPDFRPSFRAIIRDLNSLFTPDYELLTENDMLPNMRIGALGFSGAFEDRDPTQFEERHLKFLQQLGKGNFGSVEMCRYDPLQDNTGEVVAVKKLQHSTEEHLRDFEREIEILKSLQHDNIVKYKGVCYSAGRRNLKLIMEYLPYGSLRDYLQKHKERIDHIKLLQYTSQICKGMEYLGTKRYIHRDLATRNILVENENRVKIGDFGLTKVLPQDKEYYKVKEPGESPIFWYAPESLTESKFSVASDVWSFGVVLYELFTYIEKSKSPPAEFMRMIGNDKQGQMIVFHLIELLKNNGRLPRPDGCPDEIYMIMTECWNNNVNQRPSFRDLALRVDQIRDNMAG
Chain of Tyrosine-protein kinase JAK1 (Homo sapiens) (P23458 whole entry): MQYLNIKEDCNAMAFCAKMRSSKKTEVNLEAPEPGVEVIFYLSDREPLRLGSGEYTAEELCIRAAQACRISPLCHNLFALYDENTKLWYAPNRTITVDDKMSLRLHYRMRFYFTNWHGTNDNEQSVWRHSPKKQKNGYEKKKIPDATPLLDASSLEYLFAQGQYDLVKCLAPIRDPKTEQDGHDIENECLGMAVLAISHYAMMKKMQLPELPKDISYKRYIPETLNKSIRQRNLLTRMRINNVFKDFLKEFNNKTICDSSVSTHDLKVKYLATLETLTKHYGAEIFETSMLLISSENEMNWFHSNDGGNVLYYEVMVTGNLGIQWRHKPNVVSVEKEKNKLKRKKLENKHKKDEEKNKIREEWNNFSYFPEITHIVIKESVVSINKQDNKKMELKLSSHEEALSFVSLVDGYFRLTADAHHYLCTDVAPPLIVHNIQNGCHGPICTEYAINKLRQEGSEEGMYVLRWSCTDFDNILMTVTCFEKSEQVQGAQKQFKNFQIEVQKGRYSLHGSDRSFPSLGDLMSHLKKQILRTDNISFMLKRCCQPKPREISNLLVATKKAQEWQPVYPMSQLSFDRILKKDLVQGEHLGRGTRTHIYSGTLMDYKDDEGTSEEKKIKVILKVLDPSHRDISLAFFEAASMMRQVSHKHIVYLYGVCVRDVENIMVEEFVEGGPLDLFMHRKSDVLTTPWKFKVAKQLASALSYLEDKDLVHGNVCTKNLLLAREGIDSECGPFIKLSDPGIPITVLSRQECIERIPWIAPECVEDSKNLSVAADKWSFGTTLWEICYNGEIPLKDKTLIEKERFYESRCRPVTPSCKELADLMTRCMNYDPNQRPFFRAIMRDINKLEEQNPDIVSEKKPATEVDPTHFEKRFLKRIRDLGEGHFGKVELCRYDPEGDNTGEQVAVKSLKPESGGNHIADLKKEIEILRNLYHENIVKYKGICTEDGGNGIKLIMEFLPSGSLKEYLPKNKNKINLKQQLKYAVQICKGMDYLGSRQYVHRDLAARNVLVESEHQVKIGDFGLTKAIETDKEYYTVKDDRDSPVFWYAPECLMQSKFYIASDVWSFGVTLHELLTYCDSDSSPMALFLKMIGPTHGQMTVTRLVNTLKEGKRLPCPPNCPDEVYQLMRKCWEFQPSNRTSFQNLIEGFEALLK
Chain of Leukocyte tyrosine kinase receptor (Homo sapiens) (P29376 whole entry): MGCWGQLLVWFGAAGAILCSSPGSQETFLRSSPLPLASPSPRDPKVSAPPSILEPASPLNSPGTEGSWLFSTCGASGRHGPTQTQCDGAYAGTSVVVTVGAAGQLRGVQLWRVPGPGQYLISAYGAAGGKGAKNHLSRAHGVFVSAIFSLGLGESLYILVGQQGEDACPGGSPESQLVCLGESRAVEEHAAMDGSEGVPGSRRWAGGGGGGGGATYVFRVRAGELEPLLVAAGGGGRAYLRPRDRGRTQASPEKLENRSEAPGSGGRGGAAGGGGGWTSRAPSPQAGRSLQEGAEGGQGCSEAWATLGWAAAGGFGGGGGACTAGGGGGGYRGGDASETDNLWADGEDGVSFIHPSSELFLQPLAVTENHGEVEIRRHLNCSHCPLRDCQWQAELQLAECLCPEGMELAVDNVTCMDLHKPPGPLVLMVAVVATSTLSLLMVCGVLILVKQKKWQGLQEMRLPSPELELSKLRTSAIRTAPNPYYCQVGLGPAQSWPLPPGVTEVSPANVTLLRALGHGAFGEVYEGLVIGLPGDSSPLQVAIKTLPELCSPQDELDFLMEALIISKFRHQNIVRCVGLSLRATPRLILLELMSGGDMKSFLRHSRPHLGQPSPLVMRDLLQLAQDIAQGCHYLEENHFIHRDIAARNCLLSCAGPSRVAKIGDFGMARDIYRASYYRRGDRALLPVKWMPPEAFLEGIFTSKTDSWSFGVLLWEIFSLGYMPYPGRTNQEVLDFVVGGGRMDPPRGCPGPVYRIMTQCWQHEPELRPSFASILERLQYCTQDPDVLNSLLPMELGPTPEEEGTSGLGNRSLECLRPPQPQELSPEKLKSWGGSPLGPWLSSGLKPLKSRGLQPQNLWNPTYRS
Chain of Mast/stem cell growth factor receptor Kit (Homo sapiens), P10721 [T670I] (P10721 whole entry T670I): as the sequence (P10721 whole entry V560G) above, with G560V, T670I counted along it
Chain of Mast/stem cell growth factor receptor Kit (Homo sapiens), P10721 [D816V] (P10721 whole entry D816V): as the sequence (P10721 whole entry V560G) above, with G560V, D816V counted along it
Chain of Tyrosine-protein kinase Lck (Homo sapiens) (P06239 2-509 limits assumed): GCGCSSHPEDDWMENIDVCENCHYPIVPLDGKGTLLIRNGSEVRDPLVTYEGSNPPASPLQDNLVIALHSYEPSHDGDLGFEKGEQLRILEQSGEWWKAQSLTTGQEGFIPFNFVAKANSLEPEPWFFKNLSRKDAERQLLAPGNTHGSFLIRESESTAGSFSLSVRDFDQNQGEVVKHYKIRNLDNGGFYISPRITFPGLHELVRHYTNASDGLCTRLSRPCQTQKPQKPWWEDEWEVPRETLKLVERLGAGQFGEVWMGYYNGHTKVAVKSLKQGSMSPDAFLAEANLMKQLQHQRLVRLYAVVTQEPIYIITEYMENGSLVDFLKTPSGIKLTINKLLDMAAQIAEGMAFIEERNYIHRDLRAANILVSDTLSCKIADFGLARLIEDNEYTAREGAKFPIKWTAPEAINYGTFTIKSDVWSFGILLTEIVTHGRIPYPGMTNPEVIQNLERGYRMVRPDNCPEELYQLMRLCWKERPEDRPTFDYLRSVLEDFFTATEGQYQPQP

One may read the inhibition as the drop in the measured response relative to a control, in per cent. With `NS(=O)(=O)c1ccc(-c2cc3ccncc3cc2OCc2ccccc2)cc1`, the inhibition in test [1] is 0.35%; in test [2] it was 3.02%; in test [3], 10%; in test [4], 1.43%; in [5], 3.23%; in test [6], -0.75%. For the same molecule, the inhibition is -1.27% in test [7]; 4.82% in test [8]; 8.11% in [9]; 4.01% in test [10]; 8.06% in test [11]; 2.17% in test [12]. The inhibition in test [13] is 3.92%; in [14], 2.02%; in test [15], 4.23%; in [16], 0.41%; in test [17], 0.33%; in test [18], 1.15%. The inhibition in test [19] turned out to be 3.87%; in test [20], 6.08%.
In the case of `FC(F)(F)c1ccc(-c2nn3ncccc3c2-c2ccnc(Nc3ccc4c(c3)OCCO4)n2)cc1`, the inhibition in test [1] was 4.7%; in test [2], 7.49%; in [3], 24.3%; in [4] it was -0.67%; in test [5], -0.89%; in [6], 6.03%. Moreover, the inhibition in test [7] is 4.36%; in test [8], -0.31%; in test [9], 9.68%; in test [10], 6.76%; in test [11], 41.4%; in test [12], -0.4%. In addition, the inhibition in test [13] came to 4.93%; in test [14] it was 0.89%; in test [15], 6.31%; in [16], 9.1%; in test [17], 21.1%; in [18] it was 6.41%. For the same molecule, the results for the inhibition in [19] and in test [20] were 42.5% and 1.18%, respectively.
As for `Cc1ccc2c(-c3ccnc(Nc4ccc5c(c4)OCCO5)n3)c(-c3ccc(C(F)(F)F)cc3)nn2n1`, the inhibition is 1.1% in [1]; 1.09% in test [2]; 1.09% in test [3]; 0.16% in [4]; -1.16% in [5]; -2.23% in [6]. The inhibition in [7] is 1.23%; in test [8], -0.67%; in [9] it was 2.81%; in test [10] it was -0.52%; in test [11], 2.39%; in [12], -1.16%. The inhibition in test [13] was 0.16%; in [14], -0.41%; in test [15], -0.07%; in test [16], 0.29%; in test [17], 0.88%; in test [18] it was 1.9%. In addition, the inhibition in [19] is 8.08%; in [20], 0.85%.
For `NC(=O)c1cccc(Nc2nccc(Nc3cccc(F)c3)n2)c1`, the inhibition is 2.4% in test [1]; 3.17% in [2]; 32% in test [3]; 2.34% in test [4]; 46.6% in [5]; -1.62% in [6]. In addition, the inhibition in test [7] is 2.72%; in test [8] it was 5.1%; in test [9] it was 44.7%; in test [10], 42.5%; in test [11] it was 82.6%; in [12], -0.14%. Besides, the inhibition was 2.14% in test [13]; 0.52% in [14]; 7.62% in [15]; 2.06% in test [16]; 32.6% in [17]; 2.44% in [18]. The inhibition in [19] is 15%; in [20], 0.75%.
`Nc1nccc(-c2c(-c3ccc(F)cc3)nn3cc(C(F)(F)F)ccc23)n1`: the inhibition was 0.43% in [1]; -0.26% in [2]; 1.9% in [3]; -0.24% in test [4]; -1.98% in test [5]; -1.7% in test [6]. Moreover, the inhibition in test [7] is -0.29%; in test [8] it was 0.31%; in [9] it was 0.56%; in test [10], -1.06%; in test [11] it was 1.1%; in test [12], 1.51%. In addition, the inhibition in test [13] is -0.82%; in [14], -0.08%; in [15], -0.07%; in test [16] it was 1.43%; in test [17], 0.2%; in test [18], 2.62%. Further, the inhibition in test [19] turned out to be 4.27%; in [20], 1.83%.
As for `CN(C)C(=O)O[C@@H]1CN[C@@H](C#Cc2cc3ncnc(Nc4ccc(OCc5cccc(F)c5)c(Cl)c4)c3s2)C1`, the inhibition in [1] was 0.1%; in test [2], 1.28%; in test [3] it was 0.05%; in test [4], 0.23%; in test [5] it was -0.45%; in [6], 0.14%. The inhibition was 2.09% in test [7]; 0.75% in [8]; 3.31% in test [9]; -1.17% in test [10]; -0.23% in test [11]; 1.36% in [12]. Moreover, the inhibition in test [13] was -2.75%; in test [14] it was -2.12%; in [15] it was -2.74%; in test [16], 0.19%; in [17] it was 4.14%; in [18], 1.89%. Moreover, the inhibition in test [19] is 5.66%; in test [20] it was 0.9%.
